Experimental data as given in paper PMC13494018.
Values without a mark were called inactive. How the calls were made is not given here.

Target: VTCN1, Q7Z7D3
Sequence (Q7Z7D3 whole entry): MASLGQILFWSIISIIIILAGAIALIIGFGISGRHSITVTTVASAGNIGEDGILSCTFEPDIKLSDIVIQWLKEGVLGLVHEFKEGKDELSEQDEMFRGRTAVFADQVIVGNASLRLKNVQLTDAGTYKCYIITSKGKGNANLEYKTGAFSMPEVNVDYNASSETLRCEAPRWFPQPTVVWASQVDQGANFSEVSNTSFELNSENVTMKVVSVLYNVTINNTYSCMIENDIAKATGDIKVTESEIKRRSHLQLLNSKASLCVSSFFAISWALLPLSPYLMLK

B1: design_602_0a1f3d3d-7d26-454b-9b34-ebe8ef9bc7d4_1719_dldesign_0_cycle1_af2pred (protein)
chain: GLAEEYKKKAEEAEEKAFNSKNVEAAYYYLKASQYYNAAAIYTKKGEEYLEKAKESYEKGKEYEKKGEEIEKK
- binding in a display sort: not found

B2: design_602_0a1f3d3d-7d26-454b-9b34-ebe8ef9bc7d4_1819_dldesign_0_cycle1_af2pred (protein)
chain: GSAIMDAQAKAVEIRTEAEKLAKEYKDLPTAKDFKKAAEIAREALKNGEEAIELSKKAEELLEKAKKKLKEELEKK
- binding in a display sort: not found

B3: design_602_0a1f3d3d-7d26-454b-9b34-ebe8ef9bc7d4_1707_dldesign_0_cycle1_af2pred (protein)
chain: AAAAEAFGKELAAMLDEAYDKSTEDLEKAKEVLAKLKAKAEAAPAEVAEYAKKALKTAKSIEDSIEIEEKLKK
- binding in a display sort: not found

B4: design_602_0a1f3d3d-7d26-454b-9b34-ebe8ef9bc7d4_1603_dldesign_0_cycle1_af2pred (protein)
chain: KNTLEKAAEAIQAYREEATAYAKEISKKEGKEAGEKAYEEFKKKVKELIALAKADPEAGLKEATKLLEELKAK
- binding in a display sort: not found

B5: design_602_0a1f3d3d-7d26-454b-9b34-ebe8ef9bc7d4_1736_dldesign_0_cycle1_af2pred (protein)
chain: DLKEKVEKAEKILKKRKEKLEKAKEKGPKEAKKEAALAKEQMENLIEALKKILEEAKDDPETKAKAEKVIEEAKKLKEEAEKLEKE
- binding in a display sort: not found

B6: design_602_0a1f3d3d-7d26-454b-9b34-ebe8ef9bc7d4_1768_dldesign_0_cycle1_af2pred (protein)
chain: EEKERAKKFGEGYGEAQLDLAESAMKKATKPEEVKKAAETAAERARKRAKEGTPEEAEELLKAAEKIEKLGKEYLAKL
- binding in a display sort: not found

B7: design_603_0b98da89-d791-4423-9b2d-fd1b7292da18_594_dldesign_0_cycle1_af2pred (protein)
chain: SMEEEAKKKLEEVKKEAEKVKKEAEKALKEAKATDKAKGLAAMAKVAAKAHEVRAEGDYYGKYDPEAAKIGKEVMEYVRAKAKEIEA
- binding in a display sort: not found

B8: design_602_0a1f3d3d-7d26-454b-9b34-ebe8ef9bc7d4_1902_dldesign_0_cycle1_af2pred (protein)
chain: DEKKKNLLRAAALTLEEAIEALDTDKNWGAALARSAARYAEEAGDEETAAIAREAAELAAAGGPEVAPEAKALLKEAAERLKKKI
- binding in a display sort: not found

B9: design_603_0b98da89-d791-4423-9b2d-fd1b7292da18_227_dldesign_0_cycle1_af2pred (protein)
chain: DKLKEKAEKLKKEVEEEMKKMKKLVKEGKEEEAKAEAKKTKEIAEKAEKAGEEAIEKGDEESKKAGRDALATAERAKQAAKAVIK
- binding in a display sort: not found

B10: design_603_0b98da89-d791-4423-9b2d-fd1b7292da18_386_dldesign_0_cycle1_af2pred (protein)
chain: EKEEIIKRAKEAAERMKELAKKDPKYAEDAKKGKEVAEKAIEKAKESDKSLASAEALAESLELAVEYLEKKLKE
- binding in a display sort: not found

B11: design_602_0a1f3d3d-7d26-454b-9b34-ebe8ef9bc7d4_2169_dldesign_0_cycle1_af2pred (protein)
chain: SAFEILKVIEEKAKEVYEITKEENPKIAKKIAAAAYTAGVALGAGDEEEAKKVIEKGKALADKEGAEKGKKALEEAVEEVKKKAKE
- binding in a display sort: not found

B12: design_602_0a1f3d3d-7d26-454b-9b34-ebe8ef9bc7d4_1408_dldesign_0_cycle1_af2pred (protein)
chain: AAAAAAAAKAALDLAKEQLKKAKEYKELAKKYKEEGNISKANSAEADAINAAHAAIVAATKAAADPKYAAEAKKVKDEAEKLEKEVLE
- binding in a display sort: not found

B13: design_603_0b98da89-d791-4423-9b2d-fd1b7292da18_768_dldesign_0_cycle1_af2pred (protein)
chain: KAFQAYNSSKALADNNVAVAKKLAEKGKLEEAEKAAKEGLERLKARAERLKGDPEAYKAAMKALEEYEKRAKEVVEEGKKAK
- binding in a display sort: not found

B14: design_603_0b98da89-d791-4423-9b2d-fd1b7292da18_39_dldesign_0_cycle1_af2pred (protein)
chain: EETFKKAVEELLKIAKEVYKKDPKAGSAAAGEIYRGKAEYEATGNLEVGVEELQKAAEIIKKADKELGEKAKKIVEEAKKK
- binding in a display sort: not found

B15: design_603_0b98da89-d791-4423-9b2d-fd1b7292da18_1135_dldesign_0_cycle1_af2pred (protein)
chain: SEELKELAKAVLEEFSKKVHELYELAAEKDKETSKKIKELAKKAAEYGKKAVEDYLKGEKKEEGEKYKKEAEKYFEEAKKLAE
- binding in a display sort: not found

B16: design_602_0a1f3d3d-7d26-454b-9b34-ebe8ef9bc7d4_1422_dldesign_0_cycle1_af2pred (protein)
chain: DAFLKEAEKLKKKLTEELKKLKEEAKKLTPEVQKKVLEEVKEAEEALKKALELAKKGDKKEAGKAAQEALEKLAEARWLVNKAK
- binding in a display sort: not found

B17: design_603_0b98da89-d791-4423-9b2d-fd1b7292da18_78_dldesign_0_cycle1_af2pred (protein)
chain: MSENVKFASELIRKVVKEAKKIGKEKGASEEAKKKAIEEVAKAIDKISEAAQKGDKEKAKAIAEEAIKKIKKILEEGA
- binding in a display sort: not found

B18: design_602_0a1f3d3d-7d26-454b-9b34-ebe8ef9bc7d4_1801_dldesign_0_cycle1_af2pred (protein)
chain: GKLVEEAKKALEEAKALAAKNPELAKMAEAALERFEKSLRAGLAAADGLASTAAKLGAEDPENAKLAELAGKAAELLFEAI
- binding in a display sort: not found

B19: design_602_0a1f3d3d-7d26-454b-9b34-ebe8ef9bc7d4_1646_dldesign_0_cycle1_af2pred (protein)
chain: SEFKKKAKLISEAELLINRMAALSPEAAAGAKAILKLAEGGKQEEAEKKIKEIKAASPEEATKLAIEVGKKVAAE
- binding in a display sort: not found

B20: design_603_0b98da89-d791-4423-9b2d-fd1b7292da18_215_dldesign_0_cycle1_af2pred (protein)
chain: MTEEEERALVRGAYRAAVEAAKDPANAADYLAKSKALADELIAKGSKKAIASAAFKLEGVAEAAAKDPATAEVAKAANATAKRLNAAL
- binding in a display sort: not found

B21: design_603_0b98da89-d791-4423-9b2d-fd1b7292da18_1163_dldesign_0_cycle1_af2pred (protein)
chain: MEALKEIKELMKKAEEEAKKLAKSMGVEGAKEGLKVAEKYFSSIFDIAIEKLTPEEAKEALDIANKAAKEIKDYIDKAIAEK
- binding in a display sort: not found

B22: design_603_0b98da89-d791-4423-9b2d-fd1b7292da18_519_dldesign_0_cycle1_af2pred (protein)
chain: AAAQEEARKAAERAAKIMRRRGERTGDLEKAEEAAKRVAAALAEGRAAGSAAMAEALEEFAELEYEKRKEEKKKKEEALE
- binding in a display sort: not found

B23: design_603_0b98da89-d791-4423-9b2d-fd1b7292da18_403_dldesign_0_cycle1_af2pred (protein)
chain: AAAAEERAAGLAGRARVLEKSGLRLAKLNPEQGELLAEFLREEAEADPIGAPHFRAAADRLLAEVRKYKE
- binding in a display sort: not found

B24: design_603_0b98da89-d791-4423-9b2d-fd1b7292da18_10_dldesign_0_cycle1_af2pred (protein)
chain: EKEKEELRKELLEKYEEVKKAVEEALKNASNPEVQAELAKVVHEFQELAAEVGAKYPEIAEEAKKLRKEAIEEAKKAVEKSK
- binding in a display sort: not found

B25: design_603_0b98da89-d791-4423-9b2d-fd1b7292da18_1193_dldesign_0_cycle1_af2pred (protein)
chain: GEEEKLKELIKKTEELAEGTEKLAKKVSEKYPEFEEELKKAAEEAKKAAEEAKKNPEKAPEQYKKVNEKNFEVQQLRAEGKYKS
- binding in a display sort: not found

B26: design_603_0b98da89-d791-4423-9b2d-fd1b7292da18_754_dldesign_0_cycle1_af2pred (protein)
chain: NDEEAKQKLAEAAAKLHEAAALAEYEGDEELAKKAREAAKELKAAAADPSLTAEEKAKLAEEAKKKAEEIIKKVEEK
- binding in a display sort: not found

B27: design_603_0b98da89-d791-4423-9b2d-fd1b7292da18_1094_dldesign_0_cycle1_af2pred (protein)
chain: GKEEAEKKLKEAKEKVEEMEKKAKEIEENAKELSAEEIEKIAEEMRKEGEEAIKKAEEADPEKGKEIRKKASEAVHKIREAIAEAKA
- binding in a display sort: not found

B28: design_603_0b98da89-d791-4423-9b2d-fd1b7292da18_614_dldesign_0_cycle1_af2pred (protein)
chain: DEYVKKAKEAIKKAKEYVEEAKKYAEKGDIENAIKSVQKAQEEISAAYFYADQALKLDPEKGKKLKEEAEKVKEELEKVKEYIKAK
- binding in a display sort: not found

B29: design_603_0b98da89-d791-4423-9b2d-fd1b7292da18_819_dldesign_0_cycle1_af2pred (protein)
chain: SAKEKASAALRAVATAAARDAKKRFPKIDKETANEFQKARMYAADPNEVAKGIEHLKAAAAKLGEIGKEYIAAADKVAALL
- binding in a display sort: not found

B30: design_602_0a1f3d3d-7d26-454b-9b34-ebe8ef9bc7d4_1428_dldesign_0_cycle1_af2pred (protein)
chain: EEEEKKKKEYVEKIKKALKEVKEAGKKGTEEQKKLAAETADKLYELKAIAEFSNAEEAEKYAEKAEKLAKETLKKIKK
- binding in a display sort: not found

B31: design_603_0b98da89-d791-4423-9b2d-fd1b7292da18_573_dldesign_0_cycle1_af2pred (protein)
chain: EELLKGAEEIKKKAEEVVKEIKKINPKLGEEAEKELKEAEKEGKKETPAVYIQKMQEALTYAKSLLIKAKKE
- binding in a display sort: not found

B32: design_603_0b98da89-d791-4423-9b2d-fd1b7292da18_202_dldesign_0_cycle1_af2pred (protein)
chain: GSATVDALEKALDAREELLRLAKELPPERAELAEKLRAAAEELRETIRRAQKLSPEEGAALITAAAEKARALAKEVKAA
- binding in a display sort: not found

B33: design_603_0b98da89-d791-4423-9b2d-fd1b7292da18_450_dldesign_0_cycle1_af2pred (protein)
chain: MKKEEELKAKYKKAKELVEEKYKRAKEVVKNGTVEQGLAAAESLLEFGKHAGKSLEKAGDKEGGKEVKELAEKYYKELKEEAEKKA
- binding in a display sort: not found

B34: design_603_0b98da89-d791-4423-9b2d-fd1b7292da18_996_dldesign_0_cycle1_af2pred (protein)
chain: SAAEERRKKGLELAEKRYAELEKLAKETEELNPELGKEAKKEAEEAKKYYEKAAEAPDSEVIDYVAKANEKRIKAEKLYKKAK
- binding in a display sort: not found

B35: design_603_0b98da89-d791-4423-9b2d-fd1b7292da18_74_dldesign_0_cycle1_af2pred (protein)
chain: KEKVKKLEEEAIKALKELSKYRDNPEKAAEYAEKLYEKAFEMGIPLSIASRAAKLAKEGEEGAKEGVKLIKEEAKKVIEE
- binding in a display sort: not found

B36: design_603_0b98da89-d791-4423-9b2d-fd1b7292da18_572_dldesign_0_cycle1_af2pred (protein)
chain: SEKEEYLKKAKEEMEKLKAEILELMKKGNEYLPEASKLMAEMREIGAEAAFYVGPEADELRKKIMGEVLEAAKKYSG
- binding in a display sort: not found

B37: design_603_0b98da89-d791-4423-9b2d-fd1b7292da18_1132_dldesign_0_cycle1_af2pred (protein)
chain: EEEASKKAREDADKISKEQKKIKENAKAAKAGTPEEAKAKYEEAKKAAEEIKKIDPDLGTFVLNNIKKWYA
- binding in a display sort: not found

B38: design_602_0a1f3d3d-7d26-454b-9b34-ebe8ef9bc7d4_1947_dldesign_0_cycle1_af2pred (protein)
chain: ATEEEVKAAVRETIKAAKKYVEAGGDAKEAAEIAHKAQEAKAEGIASGKLDEAYAKVKKLAEEAKAKAEEVEK
- binding in a display sort: not found
